Drawing on PubChem BioAssay (NCI), this text covers growth inhibition for 20 compounds.

Structures are written as SMILES. The panel holds about 79,000 compounds, 15% with a hit somewhere; the sample as a whole holds those more often. Values without a mark were called inactive. Activity calls are given as the source filed them. Cut-off read from the data, not from the text of the source: active = growth inhibition above about 70%; inactive = the rest.

Assay [1] can be described thus: NCI Yeast Anticancer Drug Screen. Data for the rad50 strain (AID 155).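 Note: 0% = growth of vehicle-only cultures of the same strain.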 Particulars: S. cerevisiae rad50 strain growth inhibition; at 50.0 µM; stronger effect = higher value. The method, boiled down:
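Growth of the mutant yeast was measured after compound exposure and referenced to vehicle-treated cultures.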

Assay [2] in a line: NCI Yeast Anticancer Drug Screen. Data for the mec2-1 strain (AID 157). To be noted: S. cerevisiae mec2-1 strain, at 50.0 µM, stronger effect = higher value. The method, boiled down:
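Compounds were applied to mec2-1 yeast cells. Their growth was then compared with that of vehicle-treated cultures to give growth inhibition.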

The nature of assay [3]: NCI Yeast Anticancer Drug Screen. Data for the sgs1 mgt1 strain (AID 161).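 Note: 0% = growth of cultures given vehicle only.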 To be noted: S. cerevisiae sgs1 mgt1 strain, at 50.0 µM, stronger effect = higher value. The method, boiled down:
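Growth of a repair-deficient yeast mutant was monitored after compound treatment and expressed as inhibition relative to vehicle-treated cultures.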

A short description of assay [4]: NCI Yeast Anticancer Drug Screen. Data for the cln2 rad14 strain (AID 165).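 Note: 0% = growth equal to vehicle treated cultures.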 To be noted: S. cerevisiae cln2 rad14 strain, at 50.0 µM, stronger effect = higher value. The method, boiled down: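 Strain: cln2 rad14 yeast, altered in cell cycle control and DNA damage repair. Read-out: growth inhibition vs vehicle.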
The nature of assay [5]: NCI Yeast Anticancer Drug Screen. Data for the bub3 strain (AID 167). To be noted: S. cerevisiae bub3 mutant strain, at 50.0 µM, stronger effect = higher value. The method, boiled down: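 Whole-cell yeast assay. The mutant strain was incubated with compounds, and growth inhibition was determined by comparison with vehicle-treated cells.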
Assay [6] in a line: NCI Yeast Anticancer Drug Screen. Data for the mlh1 rad18 strain (AID 175). Particulars: S. cerevisiae mlh1 rad18 strain growth inhibition; at 50.0 µM; stronger effect = higher value. The method, boiled down: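 A repair-deficient yeast strain is exposed to test compound, and growth is scored relative to vehicle-treated controls.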

Take `O=C(Nc1nc2ccc([N+](=O)[O-])cc2s1)C(=O)C(C(=O)c1ccncc1)C1OC(=O)c2ccccc21` (stereo not given): the growth inhibition in assay [1] was 24.1%; in assay [2], 9.25%; in assay [3] it was -19.5%; in assay [4] it was 39.2%; in assay [5] it was 49.8%; in assay [6] it was 27.3%.
For the compound `Cc1cc(=O)oc2cc(OC(=O)Nc3ccc(F)c([N+](=O)[O-])c3)ccc12`, the growth inhibition in assay [1] is 7.85%; in assay [2] it was 45.2%; in assay [3] it was 27.1%; in assay [4], -11.8%; in assay [5], 53.9%; in assay [6], 12.5%.
As to `O=S1(=O)CCCC1C(O)c1ccccc1` (stereo not given), the growth inhibition was 13.8% in assay [1]; -5.75% in assay [2]; -8.85% in assay [3]; -60.2% in assay [4]; 1.55% in assay [5]; -15.1% in assay [6].
As to `CC1=C(C)CC2C(=O)C=CC(=O)C2C1` (stereo not given), the growth inhibition in assay [1] was 8.9%; in assay [2], 1.4%; in assay [3], -10.7%; in assay [4] it was 4.65%; in assay [5], 2.25%; in assay [6] it was -6.9%.
Take `Cc1ccc(NC(=O)OC/C=C/c2ccccc2)cc1NC(=O)OC/C=C/c1ccccc1`: the growth inhibition in assay [1] is 17.9%; in assay [2], 3.05%; in assay [3] it was 9.05%; in assay [4] it was 6.35%; in assay [5], -8.35%; in assay [6], 24.1%.
Regarding `CCOc1ccc2ccc3ccccc3c2c1NC(C)=O`, the growth inhibition in assay [1] was 10.4%; in assay [2] it was 2.3%; in assay [3] it was 12.2%; in assay [4], 32%; in assay [5], 3.6%; in assay [6] it was 6.25%.
Regarding `CCN(CC)CCOCC1CCCN2CCCCC12` (stereo not given), the growth inhibition is -9.5% in assay [1]; -9.8% in assay [2]; -1.75% in assay [3]; 5.75% in assay [4]; 16.1% in assay [5]; -50.1% in assay [6].
As for `O/N=C(/CN1CCOCC1)c1ccccc1`, the growth inhibition in assay [1] is -7.25%; in assay [2] it was 7.9%; in assay [3], -0.25%; in assay [4], -20.9%; in assay [5], 8.4%; in assay [6] it was 0%.
As for `O=C(Nc1cc(Cl)ccc1Cl)Oc1c(Cl)cc(Cl)c(Cl)c1[N+](=O)[O-]`, the growth inhibition in assay [1] was 10.2%; in assay [2], -37.1%; in assay [3] it was 29.1%; in assay [4], -33.8%; in assay [5] it was -0.55%; in assay [6], 15.8%.
On to `COCn1c(C)c(C)c2c(=O)oc(=O)[nH]c21`, for which the growth inhibition was -23.2% in assay [1]; 17.7% in assay [2]; -30.6% in assay [3]; -11.3% in assay [4]; 16.6% in assay [5]; -25.5% in assay [6].
`NC(=O)N=C(NC(N)=O)NC(N)=O`: the growth inhibition in assay [1] is -17.1%; in assay [2], -21.5%; in assay [3], -10.2%; in assay [4], -18.3%; in assay [5], -6.85%; in assay [6], -17.1%.
Consider `c1ccc(-c2ccc(C(=C(c3ccc(-c4ccccc4)cc3)c3ccc(-c4ccccc4)cc3)c3ccc(-c4ccccc4)cc3)cc2)cc1`, for which the growth inhibition in assay [1] is 1.1%; in assay [2] it was -0.85%; in assay [3] it was -9.9%; in assay [4], -4.15%; in assay [5] it was -4.7%; in assay [6] it was -12.6%.
Consider `CC/C(=C\c1ccc(Cl)cc1)c1ccncc1`, for which the growth inhibition in assay [1] was 99.2% (active); in assay [2], 99.5% (active); in assay [3] it was 99.1% (active); in assay [4], 99% (active); in assay [5] it was 99.2% (active); in assay [6] it was 99.2% (active).
For the compound `COc1ccc(OC)c2c(NCCNCCO)cc(NCCNCCO)nc12`, the growth inhibition is 15.2% in assay [1]; -4.75% in assay [2]; -15.7% in assay [3]; 0% in assay [4]; -3.2% in assay [5]; 7.5% in assay [6].
As for `CC(=O)N1N=C(c2ccc(OCC(O)CN3CCN(CC(O)COc4ccc(C5=NN(C(C)=O)C(c6ccccc6)C5)cc4)CC3)cc2)CC1c1ccccc1` (stereo not given), the growth inhibition in assay [1] was -30.6%; in assay [2], -25.9%; in assay [3], -8.85%; in assay [4], -30.4%; in assay [5] it was -25.9%; in assay [6] it was -3.8%.
For `NCCCCCCN1CCN(c2cccc(Cl)c2)CC1`, the growth inhibition in assay [1] was 14.2%; in assay [2], 21.9%; in assay [3], 14.8%; in assay [4], 7.55%; in assay [5], 13.8%; in assay [6], -13.4%.
As to `CN(C)S(=O)(=O)C(C(N)=O)c1ccccc1` (stereo not given), the growth inhibition in assay [1] was -8.75%; in assay [2], 10.6%; in assay [3], 19.4%; in assay [4], -14.9%; in assay [5], 7.65%; in assay [6] it was 10.4%.
Turning to `Nc1ncnc(N)c1NC(=O)c1ccc(CCc2ccccc2)c(Cl)c1`, the growth inhibition is -3.9% in assay [1]; 37.1% in assay [2]; 21.6% in assay [3]; -14.2% in assay [4]; 4.1% in assay [5]; -4.35% in assay [6].
Regarding `N#C/C(=C/NC(=S)N=Nc1c(O)[nH]c2ccccc12)C(N)=O`, the growth inhibition is -33.7% in assay [1]; -51.7% in assay [2]; -19.8% in assay [3]; -6.6% in assay [4]; -0.9% in assay [5]; -18.9% in assay [6].
For `CC(C)SCCC#N`, the growth inhibition in assay [1] was 13%; in assay [2], -8.55%; in assay [3], -13.1%; in assay [4] it was -5.5%; in assay [5] it was -3.7%; in assay [6], -4.75%.
